Laboratory results: PubChem BioAssay AID504329 (Southern Research Specialized Biocontainment Screening …, 2011)
Out of some 340,000 compounds screened, about 1,000 (0.29%) were called active. No stated cut-off is given here; in the data, inconclusive means inhibition above about 27% without an active follow-up result; inactive means below that. A selection follows. Results with a measured potency or affinity are listed apart.

Assay: H1N1 influenza NS1A inhibitors, functional cell based assay (AID 504329)
Details: percent inhibition, at 12.5 µM, stronger effect = higher value
In the case of `C/C(=N\N=c1/sc2ccccc2n1C)c1ccc(N2CCOCC2)cc1`, the inhibition is reported as -7.4% (inactive).
In the case of `Cn1c(=Nc2ccc(N3CCOCC3)cc2)ccc2ccccc21`, the inhibition is reported as -15.9% (inactive).
With `Cn1c(N)c(C(=O)CSc2nnc3n2CCCCC3)c(=O)n(C)c1=O` the inhibition was -13.2% (inactive).
In the case of `CCOc1ccc(CNCCCSc2ncccn2)cc1`, the inhibition is reported as 4.75% (inactive).
For `CCOC(=O)N1CCN(C(=O)c2ccc3nc(-c4ccccc4)c(-c4ccccc4)nc3c2)CC1`, the inhibition was 2.02% (inactive).
In the case of `O=C(Nc1nc(-c2ccccn2)cs1)c1cc2ccccc2o1`, the inhibition is reported as 25.1% (inactive).
For `O=C(Nc1nc(-c2cccs2)cs1)c1ccc([N+](=O)[O-])o1`, the inhibition was -3.14% (inactive).
For `Cc1ccc(C(=O)Nc2nc(-c3cccnc3)cs2)o1`, the inhibition was -17% (inactive).
In the case of `Cc1ccc(-c2csc(NC(=O)c3ccc([N+](=O)[O-])o3)n2)cc1`, the inhibition is reported as 6.86% (inactive).
In the case of `COc1ccccc1C(=O)Nc1ccc2c(c1)n(C)c(=O)n2C`, the inhibition is reported as -3.88% (inactive).
With `CC(C)CN(C(=O)c1ccc(C(F)(F)F)cc1)c1c(N)n(CC(C)C)c(=O)[nH]c1=O` the inhibition was -4.85% (inactive).
With `CCCCNC(=S)Nc1ccc2nc(N3CCN(CC)CC3)cc(C)c2c1` the inhibition was 9.06% (inactive).
In the case of `COc1ccc(OCCCC(=O)Nc2ccc(OC)c(S(=O)(=O)N3CCOCC3)c2)cc1`, the inhibition is reported as -7.67% (inactive).
For `CNC(=O)c1ccc(Nc2nnc(C)c3ccccc23)cc1`, the inhibition was -2.75% (inactive).
With `O=C1NCCN1CCN1C(=O)c2ccccc2NC1c1ccccc1` (centres undefined) the inhibition was -24.1% (inactive).
For `CCn1c(/C=C2\C(=O)N(C(C)C)c3ccccc32)nc2ccccc2c1=O`, the inhibition was -0.25% (inactive).
For `CC(C)N1C(=O)/C(=C/c2nc3ccccc3c(=O)n2-c2ccccc2)c2ccccc21`, the inhibition was 27.7% (inactive).
In the case of `CC(C)Sc1cc(N2CCCC2)nc(-c2ccccc2)n1`, the inhibition is reported as -8.52% (inactive).
In the case of `COc1ccc(CNC(=O)C2CCCN2C(=O)NC2CCCCC2)cc1` (centres undefined), the inhibition is reported as 8.99% (inactive).
For `NC1=NC(=Nc2cccc(S(N)(=O)=O)c2)c2ccccc21`, the inhibition was -7.83% (inactive).
With `COc1ccc(S(N)(=O)=O)cc1N(C)S(=O)(=O)c1ccccc1` the inhibition was -8.33% (inactive).
With `O=CN1CCc2scc[n+]2-c2ccccc21` the inhibition was -18.5% (inactive).
With `C/C(=N\NC(=O)CCCNc1ccc(C)cc1)c1ccccn1` the inhibition was -0.81% (inactive).
In the case of `CCCCCC(=O)N/N=C(\C)c1ccccn1`, the inhibition is reported as 5.83% (inactive).
For `C=CCNC(=S)N/N=C(\C)c1cccnc1`, the inhibition was 1.12% (inactive).
For `C=CCNC(=S)N/N=C(\C)c1ccc(OC)cc1`, the inhibition was 1.71% (inactive).
With `C/C(Cc1ccccc1)=N\NC(=O)c1ccccn1` the inhibition was -7.02% (inactive).
With `C/C(=N\NC(=S)Nc1ccc(C)cc1)c1cccc(N)c1` the inhibition was 3.24% (inactive).
In the case of `COc1ccccc1NC(=S)Nc1ccccn1`, the inhibition is reported as -3.02% (inactive).
With `COc1ccccc1NC(=O)C/C(C)=N/NC(=O)c1ccccn1` the inhibition was 12.6% (inactive).
In the case of `CC1(C)Oc2ccc(C(=O)NC3CCCC3)cc2N(CC(=O)NC2CCCCC2)C1=O`, the inhibition is reported as -5.58% (inactive).
For `Cc1cc(C)nc(Nc2ccccc2Cl)n1`, the inhibition was -3.84% (inactive).
With `CN(CC(=O)Nc1ccc2c(c1)OCO2)S(=O)(=O)c1ccc(F)cc1` the inhibition was 0.79% (inactive).
For `S=C(NCCc1ccccn1)Nc1cccc(Cl)c1`, the inhibition was -6.8% (inactive).
With `S=C(NCc1ccccn1)Nc1cccc(Cl)c1` the inhibition was 10.7% (inactive).
With `C/C(=N\NC(=S)Nc1cccc(C)c1)c1ccccc1` the inhibition was 2.46% (inactive).
In the case of `Cc1cccc(NC(=S)Nc2ccccn2)c1`, the inhibition is reported as 3.18% (inactive).
For `Cc1nc(-c2ccc(Cl)cc2)sc1C(=O)O`, the inhibition was -5.39% (inactive).
In the case of `O=C1COc2ccc(S(=O)(=O)N3CCN(c4ccccc4)CC3)cc2N1`, the inhibition is reported as 6.48% (inactive).
For `CN(CC(=O)N1CCN(C2CCCCC2)CC1)S(=O)(=O)c1cccc2nsnc12`, the inhibition was 0.79% (inactive).
In the case of `CC(Sc1nnc(-c2cccnc2)o1)C(=O)NC1CCCC1` (centres undefined), the inhibition is reported as -4.28% (inactive).
In the case of `c1cnc2ccc(-c3ccc4ncccc4c3)cc2c1`, the inhibition is reported as 2.05% (inactive).
In the case of `Nc1ccc2ncccc2c1`, the inhibition is reported as 7.98% (inactive).
For `CC(=O)N(C)c1ccc(N=Nc2ccc3ncccc3c2)cc1`, the inhibition was 18.9% (inactive).
In the case of `Nc1ccc(N=Nc2ccc(N)cc2)cc1`, the inhibition is reported as -2.48% (inactive).
For `Nc1ccc(N=Nc2ccccc2)cc1`, the inhibition was 10.5% (inactive).
With `Cc1ccc2ncccc2c1` the inhibition was -1.21% (inactive).
For `CC(C)CN(C(=O)c1ccc(=O)n(C)n1)c1c(N)n(Cc2ccccc2)c(=O)[nH]c1=O`, the inhibition was -3.79% (inactive).
For `COc1ccccc1NS(=O)(=O)c1cccc(NC(=O)c2cncc(Br)c2)c1`, the inhibition was -6.77% (inactive).
For `COc1cccc(Oc2c(C)oc3c(CN4CCOCC4)c(O)ccc3c2=O)c1`, the inhibition was 8.63% (inactive).
In the case of `Cn1c(N)c(C(=O)CSc2nc3ccccc3c(=O)n2Cc2ccccc2)c(=O)n(C)c1=O`, the inhibition is reported as 10.1% (inactive).
In the case of `Cc1ccc(CNC(=O)CCC2CCCN(Cc3c(C)nn(C(C)C)c3C)C2)o1` (centres undefined), the inhibition is reported as 7.13% (inactive).
For `Cc1ccc(Cn2c(C(CO)Nc3nc(-c4ccc(Cl)c([N+](=O)[O-])c4)cs3)nc3ccccc32)cc1` (centres undefined), the inhibition was 1.74% (inactive).
With `O=C(Cc1cccs1)Nc1nnc(SCC(=O)NC2CCCCC2)s1` the inhibition was 3.29% (inactive).
For `Cc1nnc(-c2ccccc2)nc1N(C)C`, the inhibition was -13.6% (inactive).
With `C=CCNc1nc(-c2ccccc2)c(C(=O)OCC)cc1C#N` the inhibition was 10.4% (inactive).
For `CC(C)Nc1nc(-c2ccccc2)nnc1-c1ccccc1`, the inhibition was -7.91% (inactive).
With `Oc1ccccc1-c1nc(NC2CCCC2)c2ccccc2n1` the inhibition was -9.82% (inactive).
With `CC(C)Nc1nc(-c2ccccn2)nc(-c2ccccc2)c1C#N` the inhibition was 1.07% (inactive).
For `C=CCNc1cc(C(F)(F)F)nc(-c2ccccn2)n1`, the inhibition was -12.7% (inactive).
With `CCN(CC)c1nc(-c2ccccn2)nc(-c2ccccc2)c1C#N` the inhibition was 2.62% (inactive).
For `c1ccc(-c2nc(NC3CCCC3)c3ccccc3n2)cc1`, the inhibition was -1.14% (inactive).
For `CC(C)c1ccc(NC(=S)Nc2ccc3[nH]c(=O)[nH]c3c2)cc1`, the inhibition was 1.94% (inactive).
For `Cc1ccc(S(=O)(=O)N2CCOCC2)cc1NS(=O)(=O)c1ccc(F)c(F)c1`, the inhibition was -3.51% (inactive).
With `Cc1c(C(=O)Nc2ccccc2)c2cc(O)ccc2n1Cc1ccccc1` the inhibition was -3.07% (inactive).
In the case of `O=C1CCCN1CCC1CCN(C2CC(=O)N(Cc3ccc(N4CCCC4=O)cc3)C2=O)CC1` (centres undefined), the inhibition is reported as 18.3% (inactive).
For `COc1ccc(OC)c(C(=O)CN2CCN(S(=O)(=O)c3ccc(Br)cc3)CC2)c1`, the inhibition was 0.97% (inactive).
For `NC(=O)c1nsc(C(=O)N(c2ccc(F)cc2)C(C(=O)NC2CCCC2)c2ccncc2)c1N` (centres undefined), the inhibition was 7.29% (inactive).
With `CC1CCC2(CC1)C(Nc1cccc(Cl)c1)=NC(=S)N2CC#N` (centres undefined) the inhibition was 11.2% (inactive).
With `NC(=O)c1c(NC(=O)Cn2nc(C(=O)O)c3ccccc3c2=O)sc2c1CCC2` the inhibition was 0.19% (inactive).
With `CCOC(=O)c1c(NC(=O)CSc2nncn2C)sc(C)c1C` the inhibition was -1.87% (inactive).
In the case of `COc1cnc(-c2ccccn2)nc1Oc1ccccc1`, the inhibition is reported as 10.4% (inactive).
In the case of `COc1ccc(Oc2nc(-c3ccccn3)ncc2OC)cc1`, the inhibition is reported as 7.31% (inactive).
For `Cc1nc2c(C)cccc2c2c1COC2`, the inhibition was -0.38% (inactive).
With `CCOC(=O)c1sc(NC(=O)CSc2nc3c(cc2C#N)CCCCC3)c(C#N)c1C` the inhibition was 0.28% (inactive).
With `Cc1c(NC(=O)c2ccc(C(=O)Nc3c(C)n(C)n(-c4ccccc4)c3=O)cc2)c(=O)n(-c2ccccc2)n1C` the inhibition was 11.8% (inactive).
With `CCCCC[C@H]1CN(C2CCCCC2)C(=O)[C@@H]1CC(=O)NCc1ccccc1` the inhibition was -4.52% (inactive).
For `Cc1ccc2[nH]c3nc(SCC#N)nnc3c2c1`, the inhibition was 3.03% (inactive).
With `Cc1ccc2[nH]c3nc(N/N=C/c4cccc(O)c4)nnc3c2c1` the inhibition was 5.99% (inactive).
With `Cc1ccc(C)c(N(C)S(=O)(=O)c2ccc3[nH]cc(C(=O)NCCN4CCOCC4)c(=O)c3c2)c1` the inhibition was 13.2% (inactive).
In the case of `CCCCNc1c([N+](=O)[O-])cc(C(=O)O)cc1[N+](=O)[O-]`, the inhibition is reported as 25.7% (inactive).
For `O=[N+]([O-])c1ccc2c(c1N1CCCCC1)=NC1(CCCCC1)[N+]=2[O-]`, the inhibition was -7.13% (inactive).
For `CCCCNc1nc(N)ncc1[N+](=O)[O-]`, the inhibition was -2.32% (inactive).
In the case of `[O-][N+]1=c2ccc(Nc3ccccc3)cc2=NC12CCCCC2`, the inhibition is reported as 16.6% (inactive).
In the case of `Cc1noc(C)c1S(=O)(=O)N1CCC(C(=O)O)CC1`, the inhibition is reported as -5.05% (inactive).
In the case of `CC1(C)CC(CCN)(Cc2ccccc2Cl)CCO1` (centres undefined), the inhibition is reported as -1.58% (inactive).
With `COc1ccccc1N1CCN(C(=O)c2c(-c3c(F)cccc3Cl)noc2C)CC1` the inhibition was -1.81% (inactive).
For `CCOc1ccc2noc3c2c1C(=O)c1ccccc1-3`, the inhibition was 7.74% (inactive).
With `CN1CCN(c2cccc3c2C(=O)c2ccccc2C3=O)CC1` the inhibition was 4.2% (inactive).
In the case of `N#Cc1c(Cl)cccc1N1CCCC1`, the inhibition is reported as -9.33% (inactive).
In the case of `O=C1c2ccccc2-c2c1cccc2C(=O)N1CCOCC1`, the inhibition is reported as -11.9% (inactive).
With `O=C1c2ccccc2-c2onc3ccc(Oc4ccccc4)c1c23` the inhibition was 11.9% (inactive).
In the case of `O=C1C(Cl)=C(N2CCCCC2)C(=O)N1c1ccccc1Cl`, the inhibition is reported as -3.44% (inactive).
With `Nc1ccccc1N1CCOCC1` the inhibition was 0.99% (inactive).
For `O=C1c2ccccc2C(=O)c2cc(N3CCCCC3)ccc21`, the inhibition was -3.43% (inactive).
In the case of `O=C(N1CCCC1)C12CC3CC(CC(C3)C1)C2`, the inhibition is reported as -8.92% (inactive).
For `CCCOc1ccc(C(=O)OCC(=O)c2c(N)n(C)c(=O)n(C)c2=O)cc1OCC`, the inhibition was -1.83% (inactive).
With `CCN(CC(=O)NC(=O)NCc1ccccc1)CC(=O)Nc1cc(Cl)ccc1C` the inhibition was -8.38% (inactive).
With `CC(C)Cn1c(N)c(C(=O)COC(=O)c2c(F)cccc2F)c(=O)n(C)c1=O` the inhibition was -5.45% (inactive).
